Bioassay records (PubChem BioAssay)
Only some compounds are listed: those with a hit (about 19% of all), similar ones and a draw of the others.
HT1080NT lethal = qHTS for induction of synthetic lethality in tumor cells producing 2HG: qHTS for the HT-1080-NT fibrosarcoma cell line | HT-1080-NT fibrosarcoma viability, CellTiter-Glo ATP luminescence, 48 h | AID 686970, 2013 | Potency, µM (doses to about 46.1 µM), for the others: at the top dose activity, negative = less viability, hits mostly cytotoxic | hit rate 1.6% among 360,000;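 also: NT is the 2HG producing partner of a matched IDH1 knockdown line; potency is read from the fitted curve at half-maximal effect; 0% = DMSO-treated cells and -100% = media-only wells without cells; nearly all actives have a fitted effect of over 55% in size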
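Read-out is CellTiter-Glo luminescence after 10 minutes at room temperature, following 48 hours' compound treatment of HT-1080-NT cells (750 cells/well, RPMI, 5% FBS, 37 degrees C).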
IL-1B inflam inh = qHTS for Inhibitors of Inflammasome Signaling: IL-1-beta AlphaLISA Primary Screen. THP-1 LPS/ATP IL-1B secretion, AlphaLISA, 16 h; stronger effect = lower value. activity change, % at 57.5 µM. hit rate 4.7% among 360,000; in the data active = activity change below about -50%; inconclusive = mostly about -30% to -49%
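Secreted IL-1B measured by AlphaLISA bead assay after 16 h compound exposure of THP-1 cells; compounds (final up to 57.5 uM) added 1 h before LPS (250 ng/mL) and ATP (1.25 mM) stimulation; lower signal means less secretion.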
TDP1 cell CPT = qHTS for Inhibitors of human tyrosyl-DNA phosphodiesterase 1 (TDP1): qHTS in cells in presence of CPT. chicken DT40 Tdp1-/-;hTDP1 cells + 20 nM CPT, ATP luminescence, 48 h. hit rate 12% among 420,000. Potency, µM (top dose mostly 46.2 µM), inactives show top-dose activity change, negative = growth inhibition, most hits filed as inhibitors. AID 686979, 2013; also: potency is read from the fitted curve at half-maximal effect; nearly all actives have a fitted effect of over 55% in size
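Chicken DT40 Tdp1-/- cells complemented with human TDP1, 400 cells/well, exposed to compounds plus 20 nM camptothecin for at least 48 h at 37 C; viability read as ATP content by CellTiter-Glo luminescence.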
TDP1 cell noCPT = qHTS for Inhibitors of human tyrosyl-DNA phosphodiesterase 1 (TDP1): qHTS in cells in absence of CPT. DT40 Tdp1-/- hTDP1 cells, no CPT, ATP luminescence, 48 h. Potency, µM (highest dose often 46.2 µM), inactives show at the top dose activity change, negative = growth inhibition, actives largely listed as inhibitors. hit rate 15% among 420,000. AID 686978, 2013; also: potency is read from the fitted curve at half-maximal effect; nearly all actives have a fitted effect of over 55% in size
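A cellular qHTS used chicken DT40 cells lacking endogenous Tdp1 but carrying stably transfected human TDP1. Compounds were applied without camptothecin, and cell growth kinetics were judged by ATP-dependent luminescence after ≥48 hr.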
HT1080 IDH1KD tx = qHTS for induction of synthetic lethality in tumor cells producing 2HG: qHTS for the HT-1080-IDH1KD cell line; HT-1080 IDH1 knockdown viability, ATP luminescence, 48 h; hit rate 2% among 360,000; Potency, µM (titrated, usually from 46.1 µM), inactives show top-dose activity, negative = toxicity, actives largely listed as cytotoxic;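 also: potency is read from the fitted curve at half-maximal effect; 0% = DMSO wells and -100% = cell-free medium wells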
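CellTiter-Glo luminescence after 48 h compound exposure at 37 degrees C of IDH1-knockdown HT-1080 cells in 5% FBS RPMI. %Activity scaled between DMSO wells and cell-free media wells, with curves fitted and assigned curve classes.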
Active calls of the source: *; ? = inconclusive; nt = not tested or not shown. Unless noted, calls follow the shape of the dose curve; as a rule, active = well fitted curve in the direction sought with a large enough effect; inconclusive = small, poorly fitted or top-dose-only effect, or another doubt; inactive = no such curve, though single readings can be large; an effect the other way counts as inactive or inconclusive. Unless noted, % is scaled to controls: 0 for no effect and ±100 for the full control effect.

SMILES | HT1080NT lethal | IL-1B inflam inh | TDP1 cell CPT | TDP1 cell noCPT | HT1080 IDH1KD tx
Cc1ccccc1OCC(=O)O/N=C(\N)c1ccncc1 | 6% | -9 | 22% | -16% | 5%
CCOC(=O)N1CCc2c(sc3c2c(=O)n(Cc2ccccc2)c(=O)n3Cc2cccc(C)c2)C1 | -4% | -19 | 13µM* | 13µM* | -15%
CCCCc1c(C)nc2ccc(C)cc2c1SCCC(=O)O | -8% | 2 | ? | 9.2µM* | -14%
Cc1cc(N2CCOCC2)nc(NCc2ccccc2)n1 | 12% | -15 | 21µM* | 13µM* | 0%
COc1ccc(NC(=O)CN(C)C(=O)c2cn(-c3ccccc3)nc2-c2cccnc2)cc1 | -1% | 14 | -26% | ? | -4%
COc1ccc(-n2ncc3c(SCC(=O)OC(C)C)ncnc32)cc1 | -3% | -20 | -9% | ? | 3%
CC(=O)c1ccc(S(=O)(=O)Nc2ccc(-c3cn4c(n3)SCC4)cc2)cc1 | 9% | -14 | -9% | 15% | 15%
Cc1cccc(-c2noc(CN(C(=O)/C=C/c3ccccc3Cl)C(C)C)n2)c1 | -3% | -10 | 18µM* | ? | ?
Cc1ccc(CNC(=O)c2sc3nc[nH]c(=O)c3c2C)cc1 | nt | nt | -11% | -20% | nt
O=C(NCCCc1ccccc1)C1CC1 | 12% | nt | 6% | 6% | 23%
CC1CCCCN1C(=O)COC(=O)c1ccc(=O)n(Cc2ccccc2)n1 (centres undefined) | 15% | 2 | -22% | -11% | 15%
C/C(=N\NC(=S)NCCc1ccccc1)c1ccc(C)cc1 | -7% | -5 | ? | 18µM* | -3%
Cc1nn(C)cc1/C=N/NC(=S)Nc1ccc(Cl)cc1Cl | -9% | 27 | 0.52µM* | ? | -12%
COCCNC(=O)CSc1nc2cc3c(cc2c(=O)n1Cc1ccco1)OCO3 | 6% | 26 | -27% | -19% | 3%
CCc1ccc(O)c(N=Cc2ccccc2O)c1 | ? | 7 | ? | -15% | ?
CCOc1ccc(/C=N/NC(=S)NC2CC3CC2C2C=CCC32)cc1 (centres undefined) | -22% | 7 | 16µM* | 16µM* | -2%
CCN1CCN(c2cc(C)c3cc(NC(=S)N4CCOCC4)ccc3n2)CC1 | -1% | -11 | 4% | -3% | 0%
Cc1nnc(NC(=O)CCC(=O)N2CCN(CCOc3cccc4ccccc34)CC2)s1 | 12% | 2 | ? | 23µM* | 11%
CC(C)C[C@H]1CNC(=S)N1C[C@H]1CCCN1C[C@H](Cc1ccc(O)cc1)N1C[C@H](Cc2ccccc2)N(CC2CCCCCC2)C1=S | -27% | -18 | 18µM* | 18µM* | -18%
Cc1ccc(CNC(=O)C2CCC(=O)N(C3CC3)C2)cc1 (centres undefined) | 13% | 15 | -13% | 21% | 4%
O=C(N/N=C/c1ccccc1O)c1cccc(C(F)(F)F)c1 | ? | 71 | 5.2µM* | 3.3µM* | 2.6µM*
COc1ccc(CCNC(=O)c2[nH]c(C)c(C(C)=O)c2C)cc1OC | 17% | -13 | -7% | -16% | 12%
C=CCNc1ncnc2c1ncn2[C@H]1CN(CCc2ccccc2)C[C@@H](CO)O1 | 24% | -4 | ? | -29% | 6%
CCN(CC1COc2ccccc2O1)C(=S)Nc1ccccc1 (centres undefined) | 1% | -2 | ? | 2.8µM* | 0%
COc1ccc(/C=N/n2cnc3c([nH]c4ccc(Br)cc43)c2=O)cc1CN1CCOCC1 | 3% | -88* | 16µM* | ? | 1%
CCOC(=O)c1[nH]c2ccc(Cl)cc2c1NC(=O)/C=C/c1ccc2c(c1)OCO2 | -11% | 44 | ? | ? | 0%
